Records with an inconclusive call do not appear. Active and inactive are the calls of the source. Calls follow the shape of the dose curve; as a rule, active = well fitted cell-killing curve with a large enough effect in the repeat runs (not every such curve was filed as active); inconclusive = weak or mixed curves, or effect the other way; inactive = no such curve, though single readings can be large or run the other way.
Assay: qHTS assay to identify small molecule antagonists of the farnesoid-X-receptor (FXR) signaling pathway - cell viability counter screen (AID 743221); also: nearly all actives have a fitted effect of over 50% in size
Settings: FXR-bla HEK293T viability, CellTiter-Glo luminescence, 16 h; series mostly up to 62.6 µM
Description: National Center for Advancing Translational Sciences [NCATS]
NIH Chemical Genomics Center [NCGC]
U.S. Environmental Protection Agency [EPA]
National Institutes of Environmental Health Sciences [NIEHS]
National Toxicology Program [NTP]
U.S. Food and Drug Administration [FDA]
The farnesoid-X-receptor (FXR), a nuclear hormone receptor, is highly expressed in liver, intestine, kidney and adrenal cortex. Natural ligands of FXR are the bile acids (Cholic acid, Chenodeoxy cholic acid etc). FXR is an important regulator of diverse metabolic pathways, including the bile acid homeostasis, lipid and glucose metabolisms. FXR regulates the expression of target genes by binding either as a monomer or as a heterodimer with the retinoid X receptor (RXR). Numerous studies have reported that FXR exerts protective function during cholestasis, diabetes, liver regeneration, and cancer. To identify compounds that inhibit FXR signaling, GeneBLAzer FXR-UAS-bla HEK 293T cell line (Invitrogen, Carlsbad, CA) containing a beta-lactamase reporter gene under the control of a UAS response element was used to screen the Tox21 10K compound library. The cytotoxicity of the Tox21 compound library against the FXR-bla cell line was tested in parallel by measuring the cell viability using CellTiter-Glo assay in the same wells.
Tox21 Assay Protocol Summary:
FXR-bla cells were dispensed at 5000 cells/5uL/well in 1536-well black wall/clear bottom plates using a Multidrop Combi (Thermo Fisher Scientific, Waltham, MA) dispenser. After the assay plates were incubated at 37 C and 5% CO2 for 5 h, 23 nL of compounds dissolved in DMSO, positive controls or DMSO only was transferred to the assay plate by a Pintool station (Kalypsys, San Diego, CA), followed by addition of 1 uL Chenodeoxycholic acid (50 uM, final concentration in the wells). The assay plates were incubated at 37C for 16 h. After 1 uL of LiveBLAzerTM B/G FRET substrate was added using a Bioraptr Flying Reagent Dispenser (FRD) workstation (Beckman Coulter, Indianapolis, IN), the plates were incubated at room temperature for 2 h, and fluorescence intensity was measured by an Envision plate reader (PerkinElmer, Shelton, CT). For cell viability readout that measures cytotoxicity, 4uL/well of CellTiter-Glo reagent was added into the assay plates using a Bioraptr FRD. After 30 min incubation at room temperature, the luminescence intensity in the plates was measured using a ViewLux plate reader (PerkinElmer).

With `O=C(O)/C=C(\CC(=O)O)C(=O)O` as the compound, how does the outcome read?
The outcome was “inactive”.

Which outcome does the source give for `C/C=C(\C)C(=O)OC/C=C(\C)CCC=C(C)C` here?
Its outcome is “inactive”.

For `CN(C)c1ccncc1`, which outcome is on record?
Its outcome is “inactive”.

For `CCOC(=O)[C@H](CCc1ccccc1)N[C@H]1CS[C@H](c2cccs2)CN(CC(=O)O)C1=O`, which outcome is on record?
The outcome was “inactive”.

For `CCC(C)SSC(C)CC` (stereo not given), which outcome is on record?
Its outcome is “inactive”.

Which outcome does the source give for `CC(=O)c1ccc(O)c(C(N)=O)c1` here?
Its outcome is “inactive”.

With `CCOc1ccccc1OCCN[C@H](C)Cc1ccc(OC)c(S(N)(=O)=O)c1` as the compound, how does the outcome read?
Its outcome is “inactive”.

For `CC(C)(C)NCC(O)COc1cccc2c1CCC(=O)N2` (stereo not given), which outcome is on record?
The outcome was “inactive”.

Which outcome does the source give for `c1coc(Cn2cccc2)c1` here?
The outcome was “inactive”.

With `O=Cc1ccc(C(=O)O)cc1` as the compound, how does the outcome read?
The outcome was “inactive”.

Which outcome does the source give for `N#Cc1cc(NC(=O)C(=O)O)c(Cl)c(NC(=O)C(=O)O)c1` here?
The outcome was “inactive”.

Which outcome does the source give for `CCCOc1ccc(C(=O)OCCN(CC)CC)cc1N` here?
Its outcome is “inactive”.

For `CCCCCCCCOCCC#N`, which outcome is on record?
Its outcome is “inactive”.

Which outcome does the source give for `CCCCC(CC)CCC(CC(C)C)OS(=O)(=O)O` (stereo not given) here?
Its outcome is “inactive”.

Which outcome does the source give for `NS(=O)(=O)c1cc2c(cc1C(F)(F)F)NCNS2(=O)=O` here?
The outcome was “inactive”.

With `CC(O)CCCCn1c(=O)c2c(ncn2C)n(C)c1=O` (stereo not given) as the compound, how does the outcome read?
Its outcome is “inactive”.

Which outcome does the source give for `COCc1nnc(-c2ccc[n+]([O-])c2)n1-c1c(Cl)c(Cl)cc2[nH]c(=O)c(=O)[nH]c12` here?
The outcome was “inactive”.

For `CCCCCC(=O)CC`, which outcome is on record?
Its outcome is “inactive”.

Which outcome does the source give for `O=C(OOC(=O)c1ccccc1)c1ccccc1` here?
The outcome was “inactive”.

For `Cc1ccc2ccccc2n1`, which outcome is on record?
Its outcome is “inactive”.

Which outcome does the source give for `CCCCC(O)/C=C(C)/C=C/C=C/C(=O)N1CCCC1=O` (stereo not given) here?
The outcome was “inactive”.

Which outcome does the source give for `O=S(=O)(O)c1ccc(Cl)cc1` here?
Its outcome is “inactive”.

For `CC(C)(C)C(=O)NCCCC(=O)O`, which outcome is on record?
The outcome was “inactive”.

For `CN1CCN(C(=O)C2CCCCC2)CC1`, which outcome is on record?
The outcome was “inactive”.

For `O=C(O)Cc1ccccc1Oc1ccc(Cl)cc1Cl`, which outcome is on record?
The outcome was “inactive”.

With `O=C1CC2(CCCC2)CC(=O)N1CCNCC1COc2ccccc2O1` (stereo not given) as the compound, how does the outcome read?
The outcome was “inactive”.

For `CCN(CC)CC`, which outcome is on record?
The outcome was “inactive”.

Which outcome does the source give for `CNC(C)=O` here?
Its outcome is “inactive”.

Which outcome does the source give for `CC/C=C/CCCCCCCCCCOC(C)=O` here?
The outcome was “inactive”.

For `CC(=O)/C=C/C=C1/C2CCC(C2)C1(C)C` (stereo not given), which outcome is on record?
The outcome was “inactive”.

With `Cc1cc(O)c(Cl)cc1C` as the compound, how does the outcome read?
Its outcome is “inactive”.

Which outcome does the source give for `Cc1nc2ccc(Cl)cc2[nH]1` here?
Its outcome is “inactive”.

For `CC(C)(C)OC(=O)c1ccccc1C(=O)O`, which outcome is on record?
The outcome was “inactive”.

Which outcome does the source give for `CC(C)C(C)C` here?
The outcome was “inactive”.

For `CC(C)(O)c1ccc(C(C)(C)O)cc1`, which outcome is on record?
Its outcome is “inactive”.

With `CCCCN(CCCC)CCCCCCN(CCCC)CCCC` as the compound, how does the outcome read?
Its outcome is “inactive”.

With `CC(=O)O[C@@H]1CC2C3CCc4cc(OC(=O)c5ccccc5)ccc4C3CCC2(C)[C@H]1OC(C)=O` (stereo not given in full) as the compound, how does the outcome read?
The outcome was “inactive”.

With `CCCCOCCCC` as the compound, how does the outcome read?
Its outcome is “inactive”.

With `CC(C)(C)OC=O` as the compound, how does the outcome read?
The outcome was “inactive”.

With `CCCCC(CC)COC(=O)CC#N` (stereo not given) as the compound, how does the outcome read?
Its outcome is “inactive”.
